From PubChem BioAssay
Most compounds without a hit are left out; they make up all but 2.3% or so of the library.
CHO-K1 Ca antag – nonselective inhibitor or artifact in parental CHO-K1 cells; ATP-induced calcium, Fluo-8 fluorescence; inhibition, % at 3 µM; 0.6% of 360,000 active; AID 602250;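 active = inhibition above a per-plate cutoff, the plate's mean sample inhibition plus 3 SD, cut at about 24% in these data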;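 note: 0% = DMSO plus EC80 ATP and 100% = DMSO alone without ATP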
CHRM1 agonist – human M1 muscarinic receptor agonism; P11229; CHO-K1 hM1, Fluo-8 calcium fluorescence, agonist mode; 0% DMSO, 100% acetylcholine EC100; activation, % at 3 µM; 0.33% of 360,000 active;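 active = activation above the run's mean compound activation plus 3 SD, cut at about 16% in these data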;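 note: peak over basal fluorescence ratio within a 140 s kinetic read after compound addition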
Target sequence (P11229 whole entry, looked up): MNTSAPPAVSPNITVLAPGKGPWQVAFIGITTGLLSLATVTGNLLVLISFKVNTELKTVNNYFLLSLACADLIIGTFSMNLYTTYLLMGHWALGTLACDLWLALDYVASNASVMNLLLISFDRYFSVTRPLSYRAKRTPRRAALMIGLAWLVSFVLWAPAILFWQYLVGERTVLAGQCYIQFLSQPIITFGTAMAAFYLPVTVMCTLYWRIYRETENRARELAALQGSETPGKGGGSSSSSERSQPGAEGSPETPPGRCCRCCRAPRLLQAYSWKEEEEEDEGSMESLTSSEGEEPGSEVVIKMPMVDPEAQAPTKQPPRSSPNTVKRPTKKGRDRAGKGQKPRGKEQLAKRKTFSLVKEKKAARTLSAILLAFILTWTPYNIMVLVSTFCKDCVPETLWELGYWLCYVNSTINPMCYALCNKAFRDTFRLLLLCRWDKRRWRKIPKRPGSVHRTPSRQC
M1 PAM – human CHRM1 positive allosteric modulation; 0.088% of 360,000 active; activation, % at 3 µM; P11229; CHO-K1 hM1, Fluo-8 calcium fluorescence, ACh EC20; 0% = ACh EC20, 100% = maximal ACh; in the data active = activation above about 19%, passing the limit was not always enough
CHO-K1 Ca ag – counter-screen for M1 agonists: effect in parental CHO-K1 cells. Fluo-8 calcium fluorescence; scaled to maximal ATP response, vehicle zero. activation, % at 3 µM. 0.48% of 360,000 active. AID 602248; in the data active = activation above about 15%;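 note: untransfected CHO-K1 host cells lacking M1 receptor as counterscreen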
CHO-K1 Ca PAM – counter-screen for M1 PAMs: effect in parental CHO-K1 cells; activation, % at 3 µM; ATP EC20, Fluo-8 calcium fluorescence; 0% at ATP EC20, 100% at ATP max; AID 602247; 0.02% of 360,000 active;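 active = activation above the run cutoff, the mean activation of all test compounds plus 3 SD, cut at about 40% in these data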;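 note: peak over basal fluorescence ratio in a 140 s read after ATP addition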
M1 antag – blocks human M1 muscarinic receptor; P11229; CHO-K1 hM1, Fluo-8 calcium fluorescence, ACh EC80 antagonist; inhibition, % at 3 µM; 1.3% of 360,000 active; AID 588852;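 active = percent inhibition above its own plate's cutoff, namely the mean of that plate's compound wells plus 3 SD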;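 note: peak over basal fluorescence ratio during 140 s after agonist addition; 0% = ACh EC80 plus DMSO and 100% = DMSO alone without agonist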
The depositor's hits bear a star; / = no result given.

SMILES	CHO-K1 Ca antag	CHRM1 agonist	M1 PAM	CHO-K1 Ca ag	CHO-K1 Ca PAM	M1 antag
Cc1nn(C(C)C(=O)NCc2ccco2)c(C)c1[N+](=O)[O-] (stereo unspecified)	-1	2	10	19*	15	-11
CCCC1c2ccc(C)n2CCN1C(=O)Nc1ccc(F)cc1 (stereo unspecified)	2	-1	10	2	1	-13
CNc1nc(NCc2ccccc2)c2sccc2n1	-5	2	-4	6	-9	8
COc1ccccc1NC(=O)C(=O)N1CCCC1	-5	-4	0	16*	18	8
CCCNC(=O)C1(C)CCCN(Cc2ccc(Oc3ccccc3)cc2)C1 (stereo unspecified)	0	-8	-25	0	10	40*
O=C1N2CCCCC1(Sc1ccccc1)CCC2 (stereo unspecified)	-6	/	/	1	5	/
CC1C(=O)N(Cc2cn(CCC3OCCCO3)nn2)CCS(=O)(=O)N1Cc1ccc(-c2ccc(Cl)c(Cl)c2)cc1 (stereo unspecified)	8	1	-16	10	-7	31*
CCOCc1c(C(=O)NCC(c2ccco2)N2CCCC2)oc2ccccc12 (stereo unspecified)	14	-9	-18	0	-20	28*
O=C(NCC(c1ccco1)N1CCCCC1)c1ccc(S(=O)(=O)Nc2ccccc2)cc1 (stereo unspecified)	-10	-4	-25	5	4	32*
Cc1ccc(CNC(=S)Nc2ccc(C)c([N+](=O)[O-])c2)cc1	29*	9	-16	10	-13	18
COc1ccc(/C=C/C(=O)OCC(=O)NC2CCCC(C)C2C)cc1S(=O)(=O)N1CCOCC1 (stereo unspecified)	-10	-2	10	2	16	-10
Cc1ccc(-n2ncc(C#N)c2/N=C/N2CCN(C)CC2)cc1	-7	-7	-6	1	20	-8
Cc1cc(C)cc(NS(=O)(=O)c2c(C)[nH]c(=O)[nH]c2=O)c1	27*	-2	11	2	4	-15
Cn1c2c(c(=O)n(C)c1=O)CS(=O)c1ccccc1N2 (stereo unspecified)	1	-3	-8	0	-3	-9
CCn1c(CNc2ccc(F)cc2)nnc1SCCN1CCCCC1	0	-3	-7	0	6	14
O=C(NCCCN1CCCCC1)c1ccc2c(c1)NC(=O)c1ccccc1S2	-12	-6	-21	1	10	43*
Cc1cc(NC(=O)CCC(=O)N(CC(=O)NC2CCCC2)Cc2ccc(F)cc2)no1	-1	-4	0	0	0	0
CCc1cccc(NS(=O)(=O)c2csc(C(N)=O)c2)c1	8	1	-15	16*	-3	24
CC(=O)Oc1cccc(N2C(=O)c3ccc(C(=O)O)cc3C2=O)c1	-5	-1	4	0	13	4
CCOC(=O)N1CCN(C(=O)c2ccc3c(=O)n(CCc4ccccc4)c(=O)[nH]c3c2)CC1	-5	-2	-19	1	14	49*
CCC(=O)N1CCN(c2ccnc3cc(Cl)ccc23)CC1	-11	-4	4	2	15	-11
Cn1nc(C(F)(F)F)c(-c2ccc(Br)cc2)c1NC(=O)Nc1ccc(F)cc1F	20	4	-9	9	-21	38*
CCCCNC(=O)C[C@@H]1C[C@@]2(C(=O)OCC)CCC=C2N(CCC2=CCCCC2)C1=O	-19	/	/	0	9	/
NCCCCCc1nnc(SCc2ccc(Cl)cc2Cl)o1	16	-5	-14	1	13	33*
COC(=O)[C@]12CCCCC=C1N(Cc1cccc3ccccc13)C(=O)[C@H](CC(=O)N1CCSCC1)C2	-4	/	/	8	17	/
OC(c1cccc(Cl)c1)c1nc(/C=C/c2ccc(C(F)(F)F)cc2)cs1 (stereo unspecified)	-5	-1	2	0	12	-1
COc1ccc(NC(=O)c2ccc(Cl)c(S(=O)(=O)N3CCc4ccccc4C3)c2)cn1	2	3	-10	9	21	18*
Fc1ccc(-c2nc3c4ccccc4ccn3c2Cc2ccsc2)cc1	-21	-4	2	1	22	-22
CCN(C(=O)CSc1nc2cc(C(=O)OC)ccc2c(=O)n1Cc1ccco1)c1cccc(C)c1	26*	0	11	-1	-5	1
